In the library only some 17% were active in any assay of this set; here they are far more common.
HepG2 tox: qHTS for Inhibitors of TGF-b: Cytotox Counterscreen; HepG2 CAGA-GFP viability, ATP luminescence, 18 h; Potency, µM (series often up to 46.1 µM), inactives show at the highest dose activity change, negative = cytotoxicity, hits mostly cytotoxic; actives 0.76% (n = 410,000); AID 588856, 2011
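CellTiter-Glo luminescence gave cytotoxicity after 18 hours at 37 degrees C. The cells were HepG2 CAGA-GFP in 1% FBS DMEM, stimulated with 500 pg/mL TGF-beta after compound addition. %Activity was normalised to no-cell wells (complete cell-killing) and DMSO (no toxicity), and curves were fitted and classified.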
DT40 TDP1 no CPT: qHTS for Inhibitors of human tyrosyl-DNA phosphodiesterase 1 (TDP1): qHTS in cells in absence of CPT | actives 15% (n = 420,000) | Potency, µM (doses to about 46.2 µM), inactives show at the highest dose activity change, negative = growth inhibition, hits mostly inhibitors | AID 686978, 2013 | DT40 Tdp1-/- hTDP1 cells, no CPT, ATP luminescence, 48 h; note: % is set by controls: 0 for no effect and ±100 for the full control effect; nearly all actives have a fitted effect of over 55% in size
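Chicken DT40 Tdp1-/- cells complemented with human TDP1, screened without camptothecin (DMSO vehicle only), 400 cells/well. Compounds pin-transferred, cells incubated at 37 °C for at least 48 hr. Growth read as ATP-dependent luminescence (CellTiter-Glo, 30 min at RT).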
HT1080 IDH1KD tx: qHTS for induction of synthetic lethality in tumor cells producing 2HG: qHTS for the HT-1080-IDH1KD cell line; AID 686971, 2013; Potency, µM (top dose mostly 46.1 µM), for the others: top-dose activity, negative = toxicity, actives largely listed as cytotoxic; actives 2% (n = 360,000); HT-1080 IDH1 knockdown viability, ATP luminescence, 48 h;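 note: 0% = DMSO wells and -100% = cell-free medium wells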
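CellTiter-Glo luminescence after 48 h compound exposure at 37 degrees C of IDH1-knockdown HT-1080 cells in 5% FBS RPMI. %Activity scaled between DMSO wells and cell-free media wells, with curves fitted and assigned curve classes.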
TGFb SMAD3 inh: qHTS for Inhibitors of TGF-b; HepG2 CAGA-GFP TGF-b/SMAD3 reporter, GFP fluorescence, 18 h; TGF-beta stimulated, 500 pg/mL final; Potency, µM (highest dose often 46.1 µM), without a hit: at the top dose activity, negative = inhibition, hits mostly inhibitors; actives 1.2% (n = 410,000); AID 588855, 2011; note: % is set by controls: 0 for no effect and ±100 for the full control effect; nearly all actives have a fitted effect of over 65% in size
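Smad-responsive CAGA-GFP expression was quantified in HEPG2 cells exposed to compounds and 500 pg/mL final TGF-beta for 18 h at 37 degrees C; unstimulated wells defined full inhibition.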
HT1080NT lethal: qHTS for induction of synthetic lethality in tumor cells producing 2HG: qHTS for the HT-1080-NT fibrosarcoma cell line; Potency, µM (titrated, usually from 46.1 µM), without a hit: at the highest dose activity, negative = less viability, hits mostly cytotoxic; AID 686970, 2013; HT-1080-NT fibrosarcoma viability, CellTiter-Glo ATP luminescence, 48 h; actives 1.6% (n = 360,000);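 note: NT is the 2HG producing partner of a matched IDH1 knockdown line; 0% = DMSO-treated cells and -100% = media-only wells without cells; nearly all actives have a fitted effect of over 55% in size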
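750 cells/well, RPMI + 5% FBS; 2 h settle, compound pin-transfer, 48 h at 37 degrees C. CellTiter-Glo 10 min RT, luminescence. Normalized to DMSO and media-only wells.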
TDP1 cell CPT: qHTS for Inhibitors of human tyrosyl-DNA phosphodiesterase 1 (TDP1): qHTS in cells in presence of CPT; chicken DT40 Tdp1-/-;hTDP1 cells + 20 nM CPT, ATP luminescence, 48 h; Potency, µM (highest dose often 46.2 µM), for inactives: top-dose activity change, negative = growth inhibition, usual class: inhibitors; actives 12% (n = 420,000); AID 686979, 2013; note: % is set by controls: 0 for no effect and ±100 for the full control effect; nearly all actives have a fitted effect of over 55% in size
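Cell growth measured by CellTiter-Glo luminescence after a minimum 48 h, 37 C compound exposure with 20 nM CPT in Tdp1-knockout DT40 cells stably expressing hTDP1, seeded 400/well; qHTS titration format.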
Starred values were filed as active, the others as inactive; ? = inconclusive; nt = no result given. Calls come from the whole dose curve; as a rule, active = well fitted curve in the direction sought with a large enough effect; inconclusive = small, poorly fitted or top-dose-only effect, or another doubt; inactive = no such curve, though single readings can be large; an effect the other way counts as inactive or inconclusive. Potency is the fitted concentration of half-maximal effect.

SMILES | HepG2 tox | DT40 TDP1 no CPT | HT1080 IDH1KD tx | TGFb SMAD3 inh | HT1080NT lethal | TDP1 cell CPT
Cc1ccc(F)c(C2C3C=CCCC3(C)C(=O)N2Cc2ccccc2)c1 (stereo unspecified) | -6% | nt | nt | ? | nt | nt
O=C(O)c1csc(N/N=C/c2ccc(Br)cc2)n1 | 0% | 1% | -1% | -6% | -6% | 5%
COc1cc2[nH]c(C(=O)N3CCc4ccccc4C3)cc2c(OC)c1OC | -17% | 15µM* | ? | 16% | -29% | ?
COc1ccc(S(=O)(=O)c2nnn(-c3ccc(C(C)C)cc3)c2C)cc1 | -26% | 15µM* | nt | -26% | nt | 15µM*
COc1ccc(C(=O)CN2CCN(S(=O)(=O)c3ccc(C(C)C)cc3)CC2)cc1 | -32% | ? | nt | ? | nt | ?
Cc1ccc(NC(=O)C2CCN(S(=O)(=O)c3ccc4c(c3)NC(=O)C(C)S4)CC2)cc1Cl (stereo unspecified) | -11% | 1.2µM* | ? | 2.2µM* | ? | 1.3µM*
COc1ccc(-c2noc(CCC(=O)NC3CCN(Cc4ccccc4)CC3)n2)cc1 | -23% | 12µM* | 0% | -3% | -24% | ?
CN1CCN(CCCc2c3c(cc4c2CCC4)CCC3)CC1 | 1% | ? | -3% | 13% | -1% | ?
COc1ccccc1-c1cn[nH]c1-c1ccc(OCc2ccccc2F)cc1O | 22µM* | 15µM* | ? | ? | ? | 18µM*
COc1ccccc1CNC(=O)CCNS(=O)(=O)c1ccc2c(c1)CCCC(=O)N2 | -24% | nt | nt | -5% | nt | nt
Cc1nc(NC(=O)C(C)Oc2cccc(Cl)c2)sc1C(=O)N(C)C (stereo unspecified) | -4% | ? | 7% | 0% | 6% | ?
COc1ccc(Cl)cc1C(=O)NCC(c1ccco1)N(C)C (stereo unspecified) | -25% | ? | 5% | 1% | 2% | -7%
COc1ccc(C2=NN(C(=O)CN3CCCCC3)C(c3ccc(OC)cc3)C2)cc1 (stereo unspecified) | -26% | ? | 0% | -6% | -4% | 16µM*
O=C(OCn1ncc(Cl)c(Cl)c1=O)c1ccc(C(F)(F)F)cc1 | 10µM* | 5.8µM* | ? | -13% | ? | 2.9µM*
O=C1[C@H]2[C@@H](c3ccc(C(F)(F)F)cc3)N[C@]3(CCCN(CC4CCCCC4)C3=O)[C@H]2C(=O)N1Cc1ccccc1 | -13% | 23µM* | ? | ? | ? | 23µM*
COc1cccc(NC(=S)Nc2ccc(O)cc2)c1 | -16% | 19% | -12% | 0% | 0% | -18%
O=C(NCCCN1CCCC1)c1cc2c(Cl)nc3ccccc3c2s1 | -24% | 12µM* | 21µM* | -16% | ? | 15µM*
COc1ccc(N(C)S(=O)(=O)c2ccc(Cl)c(C(=O)NCC(C)(C)N3CCOCC3)c2)cc1 | -9% | 9.2µM* | -7% | -7% | 12% | 9.2µM*
COc1cccc(NC(=O)C(=O)NCCc2csc(-c3ccc(C(F)(F)F)cc3)n2)c1 | 2% | -28% | nt | 0% | nt | ?
CN1CCN(c2ccc(-c3cccc(NC(=O)COc4ccc(Cl)cc4)c3)nn2)CC1 | 16% | ? | -12% | 41% | 0% | ?
CCC(=O)c1ccc(N2CCN(C(=O)c3ccc(Br)cc3)CC2)c(F)c1 | -7% | 10µM* | 11% | -5% | 5% | 21µM*
